Screening results (PubChem)
The list is not random: actives were taken first. Their share in the collection is about 6.8%.
Autofluor 339 = intrinsic fluorescence of library compounds, ex339/em460 – biochemical, MLSMR library, data from DPM-DC assay, artefact control, profiling panel; compound autofluorescence, ex339/em460 nm, NADH buffer; active compounds read high; 1 = no-compound wells, NADH background; fluorescence fold increase at 10 µM; 65,000 compounds, 5.5% hits; AID 709;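 active = at 10 µM, mean starting fluorescence two-fold or more over control wells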;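 also: signal is the first read of a kinetic run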
Spn MK inh = inhibitors of Streptococcus pneumoniae mevalonate kinase; AID 555; purified MK, PK/LDH-coupled NADH absorbance 340 nm; inhibition, % at 10 µM; 65,000 compounds, 0.48% hits;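 active = ranked among the strongest by inhibition in the single 10 µM screen, a fixed top-ranked set picked for dose follow-up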
PMK inhibit = S. pneumoniae PMK inhibition; purified PMK, PK/LDH-coupled NADH absorbance 340 nm; 65,000 compounds, 0.49% hits; inhibition, % at 10 µM;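 active = top-ranked compounds by inhibition in the single 10 µM screen, taking a fixed number of the strongest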;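 also: 0% = full reaction with DMSO carrier and 100% = background rate without enzyme reaction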
A340 absorber = compounds absorbing at 340 nm; compound absorbance at 340 nm, fold over control; fold change at 10 µM; 65,000 tested, under 10 active; AID 708;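 active = at 10 µM dose, initial 340 nm absorbance at least 2 fold that of control wells; inactive = change under 2 fold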;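 also: initial absorbance extrapolated from kinetic A340 decline of NADH oxidation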
NADH enzymes = blocks coupling enzymes of NAD/NADH assays; 65,000 compounds, 0.02% hits; IC50, µM (series often up to 10 µM), for the others: at the highest dose inhibition; coupled PK/LDH NADH assays, four targets; AID 774;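 active = single-dose screening hits from any of four coupled enzyme assays that gave an IC50 when retested across doses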;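 also: the DPM-DC format reads NADH fluorescence rather than 340 nm absorbance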
DPM-DC inhibit = S. pneumoniae DPM-DC inhibition | 65,000 compounds, 0.49% hits | calls only at 10 µM | AID 556 | purified DPM-DC, PK/LDH coupled NADH fluorescence;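 active = the 320 compounds with the highest percent inhibition in the single-dose primary screen, excluding strongly autofluorescent ones, cut at about 32% in these data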;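 also: kinetic rate of NADH fluorescence loss reporting ADP formed by the decarboxylase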
* marks the source's active call; other numbers are inactive results; i = inactive; · = no result given; + = active, no number.

SMILES	Autofluor 339	Spn MK inh	PMK inhibit	A340 absorber	NADH enzymes	DPM-DC inhibit
CC(CC(=O)O)CC(=O)Nc1ccccc1C(=O)O (stereo not drawn)	1.1	2	7	1.1	4%	i
O=C(c1ccc(N2CCCCS2(=O)=O)cc1)N1CCN(c2ccc(N3CCOCC3)nn2)CC1	2.1*	10	20	1	15%	·
COC(=O)c1[nH]c2cccc(OC)c2c1NC(=O)CCN1CCC(C)CC1	2	0	15	1.1	8%	i
COc1ccc(Cl)cc1NC(=O)c1ccco1	1.1	8	6	1.1	5%	i
Cc1ccc(CN2CCSc3ccc(C(=O)N4CCN(c5ncccn5)CC4)cc32)cc1	4.9*	2	3	1	3%	·
O=C(COc1ccccc1)Nc1ccc(Cl)c(-c2nc3ncccc3o2)c1	1.3	1	0	1.2	0%	i
Cc1nn(-c2ccccc2)c2sc(C(=O)n3cccn3)cc12	2.2*	6	11	1.1	9%	·
CC(=O)N(Cc1ccco1)C1(C(=O)NC2CCCCC2)CCCCC1	1.2	8	6	1	5%	i
CCS(=O)(=O)N1CCN(C(C)CCc2ccccc2)CC1 (stereo not drawn)	1.1	42*	2	1.1	15%	i
CCOCC(=O)Nc1c(C(=O)Nc2ccc(OC)cc2OC)oc2ccccc12	2.4*	6	11	1	3%	·
COc1cc2cc(CN(CCCO)S(=O)(=O)c3ccccc3)c(=O)[nH]c2cc1OC	3.9*	5	0	1.1	3%	·
O=C(Nc1ccc2nc(-c3cccs3)[nH]c2c1)c1cccs1	2.4*	9	3	1.2	12%	i
Cn1c(SCc2ccc3c(c2)OCO3)nnc1-c1ccccc1	1	4	16	1	2%	i
OCCCc1nc2n(n1)C(c1ccccc1)C=C(c1ccccc1)N2 (stereo not drawn)	1.9	10	0	1.1	11%	i
CC(C)Cc1nc(NCCN2CCOCC2)c(C#N)c2c1COC(C)(C)C2	1.2	0	10	1.1	5%	i
CCOC(=O)c1c(Nc2nc(C)c(C(=O)NC)s2)sc(C)c1C	1.1	33	16	1.1	30%	+
Cc1cc(NCCN2CCOCC2)n2ncc(-c3ccccc3)c2n1	1.6	4	10	1.1	6%	i
CCOC(=O)c1cnc(SCC(=O)NCc2cccs2)nc1N	1.1	9	5	0.99	5%	i
O=C(Nc1ccc(N2CCOCC2)c(Cl)c1)C1CCCCC1	1.1	8	11	1	7%	i
O=c1c2c3nc4ccccc4nc3n(CCN3CCOCC3)c2ncn1CCN1CCOCC1	1.3	6	15	1.1	9%	i
COc1cc(OC)c(OC)cc1CN1CCN(c2ccccc2OC)CC1	1.1	43*	0	1.1	14%	i
COc1ccccc1C1CC(c2ccccc2)Nc2ncnn21 (stereo not drawn)	1.1	7	11	1	6%	i
Cc1n[nH]c(C)c1-c1nc2ccccc2[nH]1	1	3	10	1	4%	i
O=C1CCCC2=C1C1(CCCCC1)N=C(Nc1nc3ccccc3s1)N2	2.3*	14	7	1.1	7%	i
CC(C)c1nc(N2CCOCC2)c(C#N)c2c1CCCC2	2.1*	10	1	1	6%	·
SMILES	Autofluor 339	Spn MK inh	PMK inhibit	A340 absorber	NADH enzymes	DPM-DC inhibit
c1ccc(-c2cnc(-c3cccnc3)o2)cc1	2.1*	3	8	1.1	6%	·
CC1=CC(C)(C)N=C(Nc2ccc(C)cc2)S1	1.1	0	6	1.1	2%	i
COC(=O)c1ccccc1NC(=O)CSc1nnc(-c2cccc(NC(C)=O)c2)n1C	1.1	6	12	1	6%	i
COc1ccc(CN2CCN(c3ccccn3)CC2)c(OC)c1	1.1	36	23	1	20%	i
Cc1ccccc1Nc1cc2ccccc2c(=O)[nH]1	2.8*	0	4	1	13%	·
CCOC(=O)c1cc2c(=O)n3cccc(C)c3nc2n(CCc2ccc(OC)c(OC)c2)c1=N	1.2	10	12	1	7%	i
CC(=O)Oc1cc2oc(=O)cc(C)c2cc1OC(C)=O	2.2*	11	7	1.1	9%	·
COc1cc2[nH]c(=O)n3nc(-c4ccccc4)nc3c2cc1OC	2.1*	13	19	1.1	16%	·
Nc1c(C(=O)Nc2ccc(Cl)cc2)oc2ccccc12	2.1*	6	16	1.1	11%	·
N#CCCn1c(-c2nonc2NC(=O)c2ccccc2Cl)nc2ccccc21	1.6	11	9	0.99	7%	i
CC(C)CCN(C(=O)CNC(=O)c1ccco1)C(C(=O)NC1CCCCC1)c1ccco1 (stereo not drawn)	1.1	9	12	0.99	7%	i
COC(=O)c1c(N)n(-c2ccc(NC(C)=O)cc2)c2nc3ccccc3nc12	3.8*	6	9	1.1	8%	·
O=C1NCCCC1C(=O)Nc1ccccn1 (stereo not drawn)	1.1	9	13	1	8%	i
Cc1n[nH]c(C)c1S(=O)(=O)N(CC(=O)NC1CCCC1)c1ccc(C(C)C)cc1	1	7	10	1	6%	i
COC(=O)CCC(=O)Nc1ccc(Br)cc1	1.1	2	9	1	7%	i
O=C(Nc1nc2nc(-c3ccccc3)cc(-c3ccccc3)n2n1)c1ccco1	4*	9	0	1.1	5%	·
O=c1c2c(nc3c(-c4cccc(Br)c4)c[nH]n13)CCCC2	2.7*	0	14	1	7%	i
COc1ccc(Cn2c3nc4ccccc4nc3c3c(=O)n(Cc4ccco4)c(C)nc32)cc1	1.6	3	0	1.1	5%	i
COc1ccc(-c2cc(C(=O)OCC(=O)N(C)C)c3ccccc3n2)cc1	2.5*	7	12	1.1	19%	+
COc1ccc(C2CC(c3cccc(C)c3)n3nc(N)nc3N2)cc1 (stereo not drawn)	0.14	6	15	1.1	40%	+
CN(C)CCNC(=O)COc1cccc(Cl)c1	1.1	14	10	0.98	8%	i
O=C(Nc1ccccc1C(=O)N1CCCC1)c1cccc(S(=O)(=O)N2CCCCC2)c1	1.1	6	13	0.98	6%	i
COCC(=O)Nc1c(C(=O)Nc2cccc(OC)c2)oc2ccccc12	1.3	7	8	1.1	5%	i
O=c1c(-c2ccccc2)coc2c(CN3CCCC3)c(O)ccc12	3.9*	8	11	1.1	10%	·
Fc1ccc2c(c1)[C@H]1OCC[C@H]1[C@@H](c1ccco1)N2	2.7*	10	2	1	12%	i
Cc1cccc(NC(=O)c2cc(-c3ccco3)nc3ccccc23)n1	4.9*	1	6	1.1	4%	·
